# Compound activity (PubChem)
# This is a sample that favours compounds with a hit; in the whole collection about 1.9% have one here.
# MOR-DOR ag: OPRM1-OPRD1 heterodimerization agonism; 340,000 compounds, 0.3% hits; P35372+P41143; cells, luminescence; activation, % at 9.3 µM; in the data active = activation above about 18%;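 also: 0% = vehicle-treated cells and 100% = reference agonist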
# bovine MsrA act: activates bovine MsrA enzyme; 360,000 compounds, 0.3% hits; activation, % at 10.6 µM; purified bovine MsrA, absorbance read-out; AID 602163; in the data active = activation above about 7.5%;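 also: 0% = vehicle and 100% = reference activator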
# OPRM1-OPRD1 inv: mu-delta opioid heterodimer inverse agonism. cell-based MOR-DOR heterodimer luminescence. 340,000 compounds, 0.21% hits. P35372+P41143. inhibition, % at 9.3 µM. AID 504357; in the data active = inhibition above about 22%, passing the limit was not always enough;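 also: 0% = cells with DMSO and 100% = wells without cells with DMSO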
# MsrA inhibitor: inhibits bovine methionine sulfoxide reductase A | purified bovine MsrA, absorbance read-out | inhibition, % at 15.5 µM | 360,000 compounds, 0.75% hits | AID 651718; in the data active = inhibition above about 4.5%;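 also: 0% = vehicle wells with enzyme and 100% = reference inhibitor wells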
# HTR5A inv ctr: counter-screen for OPRM1-OPRD1 inverse agonists: human HTR5A inverse agonism; HTR5A cell line, luminescence; inhibition, % at 9.3 µM; 340,000 compounds, 0.083% hits; in the data active = inhibition mostly above about 23%, no sharp cut-off; inactive = mostly below about 18%;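 also: 0% = cells with DMSO and 100% = no-cell wells with DMSO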
# Target sequence (P47898 whole entry, looked up): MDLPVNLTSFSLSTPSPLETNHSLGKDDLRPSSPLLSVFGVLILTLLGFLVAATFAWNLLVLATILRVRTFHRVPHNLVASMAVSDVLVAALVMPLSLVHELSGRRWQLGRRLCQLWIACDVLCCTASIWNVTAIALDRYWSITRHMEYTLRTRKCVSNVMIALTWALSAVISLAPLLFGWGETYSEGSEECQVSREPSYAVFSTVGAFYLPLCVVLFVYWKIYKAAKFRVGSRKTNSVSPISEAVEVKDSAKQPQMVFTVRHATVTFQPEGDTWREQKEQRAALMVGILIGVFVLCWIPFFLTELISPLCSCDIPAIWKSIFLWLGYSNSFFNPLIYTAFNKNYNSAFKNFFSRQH
# HTR5A ag ctr: activates human HTR5A in OPRM1-OPRD1 agonist counter-screen; P47898; HTR5A agonist assay, luminescence, cell-based; activation, % at 9.3 µM; 340,000 compounds, 0.61% hits; AID 504692; in the data active = activation mostly above about 9.5%, no sharp cut-off; inactive = mostly below about 7.6%;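 also: 0% = cells with vehicle only and 100% = reference agonist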
# MOR-DOR inv conf: OPRM1-OPRD1 heterodimer inverse agonism, confirmation; shares compounds with OPRM1-OPRD1 inv; cells expressing OPRM1/OPRD1 heterodimer, luminescence; inhibition, % at 9.3 µM; 580 compounds, 20% hits; AID 504900; in the data active = inhibition above about 32%;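 also: 0% = cells with DMSO and 100% = wells lacking cells with DMSO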
# HTR5A inv count: HTR5A inverse agonism, opioid heterodimer counter-screen; shares compounds with OPRM1-OPRD1 inv; HTR5A-expressing cells, luminescence; inhibition, % at 9.3 µM; 580 tested, under 10 active; AID 504914; call rule not given here;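 also: 0% = cells with DMSO and 100% = no-cell wells with DMSO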
# * marks the source's active call; other numbers are inactive results; i = inactive; . = no result given.
SMILES,MOR-DOR ag,bovine MsrA act,OPRM1-OPRD1 inv,MsrA inhibitor,HTR5A inv ctr,HTR5A ag ctr,MOR-DOR inv conf,HTR5A inv count
c1ccc(N2CCN(c3nnnn3-c3ccccc3)CC2)cc1,-3.4,-0.7,19.3,1.3,15.6,-6.2,.,.
O=C(C[N+]1(CC#Cc2ccccc2)CCOCC1)c1ccc(Cl)cc1,-6.1,-2.9,33.5*,-0.1,5.1,-1.8,i,-13.8
Cc1ccc(N=C2C(=O)Nc3ccccc32)c(C)c1,-9.8,-3.7,54.1*,0.5,13.0,-3.3,21.3,1.9
O=C(NCc1ccccc1)[C@@H]1CCCN1C(=O)[C@H]1CCCN1C(=O)c1cccc2ccccc12,.,.,.,-0.4,.,.,.,.
Cc1ccc2c(c1)C(=O)C(=O)N2CC(=O)OC(C)C,-9.7,2.1,54.5*,-0.1,23.4,-9.2,9.8,-0.8
COC(=O)[C@]12C[C@H](CC(=O)NCC3CCCCC3)C(=O)N(Cc3ccccc3)C1=C[C@H](C(C)(C)C)O[C@@H]2C,.,.,.,0.9,.,.,.,.
COCCN(C(=O)CCC(=O)Nc1cccnc1)C(C(=O)NC1CCCCC1)c1ccccc1 (stereo not given),-6.7,0.0,35.9*,0.3,10.6,-3.5,-16.5,-5.1
O=C(CSc1nc2c([nH]c3ccccc32)c(=O)n1-c1ccccc1)NCC1CCCO1 (stereo not given),-9.3,-1.6,51.4*,0.9,28.7,-15.1,21.9,-8.6
COc1ccc(NC(=O)Nc2cccc3c2O[C@H](CN(C)S(=O)(=O)c2ccc(OC)cc2)[C@@H](C)CN([C@H](C)CO)C3=O)cc1,-3.1,-2.8,14.3,0.6,-7.2,1.9,.,.
CCN1CCN(C(=O)/C=C/c2ccc(C(C)C)cc2)CC1,-1.6,-2.0,8.3,1.3,3.7,0.8,.,.
Cc1ccccc1N=C1C(=O)Nc2ccccc21,-10.9,-1.6,56.3*,-0.1,6.3,-1.6,-128.4,4.9
O=C(Nc1ccc(Br)cc1)N1CCCCCCC1,-5.8,-2.5,33.1*,0.0,6.3,1.9,-67.7,-18.4
Cc1cc2c(cc1C)-n1nnnc1C(N1CCN(c3ccccc3F)CC1)C(=O)N2 (stereo not given),.,.,.,-1.0,.,.,.,.
COC(=O)[C@]12C[C@H](CC(=O)N3CCCC3)C(=O)N(Cc3ccccc3)C1=C[C@H](C(C)(C)C)O[C@@H]2C,.,.,.,-0.2,.,.,.,.
CCOC(=O)C1=C[C@@H](C2CCCC2)N(S(=O)(=O)c2ccc([N+](=O)[O-])cc2)[C@H]1c1ccccc1,.,-2.5,.,-0.3,.,.,.,.
Oc1[nH]c2ccccc2c1/C=N/N1CCCCC1,-6.2,2.0,37.4*,1.4,8.9,-3.3,26.8,-14.7
CC(C)(C)NC(=O)NC(=O)COC(=O)c1cccc(F)c1,3.3,-2.5,-23.4,0.2,4.3,-1.6,.,.
Cc1ccc(C(=O)COC(=O)CCC(=O)NC2CCCCC2)cc1[N+](=O)[O-],-9.5,-8.9,47.3*,0.1,31.5,-6.1,35.3*,16.5
Cc1cccc(C)c1NC(=O)C1CCCN(CCCc2ccccc2)C1 (stereo not given),-1.2,-3.1,4.9,0.1,-5.7,2.3,.,.
C/C(=N\NC(=O)c1ccc(F)cc1)c1ccc(N2CCOCC2)cc1,-1.5,-2.8,7.0,2.0,-10.1,-1.7,.,.
COCC1CN(CCc2ccc(F)cc2)S(=O)(=O)c2c(F)cccc2O1 (stereo not given),.,.,.,1.4,.,.,.,.
CC(=O)Nc1ccc(Br)cc1C(=O)C(=O)O,-6.5,-7.7,36.1*,-0.2,11.4,-5.3,-13.4,-36.7
COC(=O)C1=C(C)N(Cc2cccc(C(F)(F)F)c2)C(=NCc2cc(OC)c(OC)c(OC)c2)NC1c1ccc(F)cc1 (stereo not given),.,.,.,-2.8,.,.,.,.
COC(=O)c1ccc(NC(=S)NC(=O)c2cccnc2)cc1,-5.5,1.6,28.2*,0.6,-4.1,-7.2,15.9,4.0
Cc1ccc(N(C(=O)CCC(=O)Nc2cc(C)on2)C(C(=O)NC2CCCC2)c2cccs2)cc1 (stereo not given),0.1,-0.9,-0.3,-1.2,-9.2,-0.4,.,.
SMILES,MOR-DOR ag,bovine MsrA act,OPRM1-OPRD1 inv,MsrA inhibitor,HTR5A inv ctr,HTR5A ag ctr,MOR-DOR inv conf,HTR5A inv count
CC(C)c1ccc(O)c(NC(=S)NC(=O)c2cccnc2)c1,-7.7,-3.7,42.7*,-0.5,30.3,-10.9,32.1*,27.1
COc1ccccc1NC(=O)CCC(=O)OCC(=O)c1ccc(C)c([N+](=O)[O-])c1,-9.6,-2.3,53.2*,1.0,5.2,6.3,-409.8,-103.9
COc1ccc([C@H]2CC(=O)C=C(c3cc(C)ccc3OC)C2)cc1,-0.2,-2.6,1.0,-0.3,10.1,-3.4,.,.
O=C1C=C(O)c2cccc(O)c2C1=O,1.8,-1.4,-9.1,-0.2,3.3,2.1,.,.
CC(=O)Nc1ccc(NC(=O)N2CCCCC2)cc1,-1.7,-1.9,9.7,0.5,4.8,9.0,.,.
C=CCn1c(N)c(C(=O)OCCC)c2nc3ccccc3nc21,-9.0,1.8,48.5*,1.2,-3.0,0.8,-21.7,-93.8
[O-]/[N+](=C\c1ccccc1)[C@@H]1CCCC[C@@H]1/[N+]([O-])=C/c1ccccc1,-8.9,-1.4,37.0*,0.8,3.3,4.4,18.4,4.4
COC(=O)C1=C(C)N(CC(C)C)C(=S)NC1c1cccc(F)c1 (stereo not given),.,.,.,0.6,.,.,.,.
Cc1ccc(-c2n[nH]c(=S)n2C)cc1Cl,-6.4,0.3,32.6*,1.0,18.6*,-6.6,2.5,11.6
CC(C)(C)c1ccc(NNC(=O)C2CCC2)cc1,-6.7,-1.5,34.4*,0.5,2.1,-3.0,1.6,-16.8
CC(C)(C)c1cc(Cl)c(O)c(NC(=S)NC(=O)c2cccnc2)c1,-10.1,-3.0,46.7*,-0.3,11.6,-4.2,6.0,8.9
CC(=C1SC(=S)NC1=O)c1ccc(Cl)c(O)c1,.,.,.,2.4,.,.,.,.
CCOC(=O)c1cc(C(=O)OCC)c(=O)[nH]c1C,-0.7,-6.4,3.2,1.5,19.4,7.9,.,.
Nc1nc2c(ncn2[C@@H]2O[C@H](C(=O)NC3CCCCC3)[C@@H](O)[C@H]2O)c(=O)[nH]1,.,.,.,0.1,.,.,.,.
O=C(Cn1c(=O)n(CC(=O)N2CCCCC2)c(=O)c2sccc21)NCc1ccccc1,-1.2,-1.8,6.8,-0.5,-20.2,1.5,.,.
CC(=O)Oc1cc(C)c(Cl)c2c(OC(C)=O)cc(C(C)=O)c(O)c12,.,.,.,-1.1,.,.,.,.
COc1ccc(-c2ccc3c(n2)CCCN3S(=O)(=O)c2ccccc2C)cc1,.,.,.,0.0,.,.,.,.
Cc1ccc(C(=O)COC(=O)CCC(=O)Nc2cccc(Cl)c2)cc1[N+](=O)[O-],-12.4,-3.7,51.6*,-0.4,16.7,-7.0,31.6*,6.6
COc1cccc(CNC(=O)[C@H]2CCCN2C(=O)[C@H]2CCCN2C(=O)c2ccc(Cl)cc2)c1,.,.,.,-0.2,.,.,.,.
